What was measured:
[1] = target: Protein kinase C gamma type (Homo sapiens) (UniProt P05129); conditions: at 1 µM;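 further: each value is an averaged percent inhibition of the enzyme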
[2] = target: T1, Protein kinase C iota type (Homo sapiens) (UniProt P41743); conditions: at 0.1 µM
T1 sequence (whole entry): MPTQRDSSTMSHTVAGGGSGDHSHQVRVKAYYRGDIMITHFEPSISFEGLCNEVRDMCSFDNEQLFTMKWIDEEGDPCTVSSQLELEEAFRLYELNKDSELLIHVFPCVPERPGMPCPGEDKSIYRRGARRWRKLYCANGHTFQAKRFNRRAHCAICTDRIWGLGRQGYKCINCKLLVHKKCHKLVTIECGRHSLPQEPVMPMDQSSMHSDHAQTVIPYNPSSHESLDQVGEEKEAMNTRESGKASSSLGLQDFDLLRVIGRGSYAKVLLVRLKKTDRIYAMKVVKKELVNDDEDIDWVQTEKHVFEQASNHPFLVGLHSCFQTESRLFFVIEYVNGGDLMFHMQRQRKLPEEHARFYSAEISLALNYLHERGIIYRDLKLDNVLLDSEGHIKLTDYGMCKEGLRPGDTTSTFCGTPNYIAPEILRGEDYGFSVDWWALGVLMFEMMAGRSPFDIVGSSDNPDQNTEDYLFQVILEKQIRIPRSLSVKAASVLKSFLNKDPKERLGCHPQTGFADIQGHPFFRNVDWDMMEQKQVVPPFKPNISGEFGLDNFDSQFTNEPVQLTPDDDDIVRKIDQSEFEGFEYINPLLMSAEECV

[3] = target: T1, Protein kinase C iota type (Homo sapiens); conditions: at 1 µM
[4] = target: Protein kinase C theta type (Homo sapiens) (UniProt Q04759); conditions: at 0.1 µM
[5] = target: Protein kinase C theta type (Homo sapiens) (UniProt Q04759); conditions: at 1 µM
[6] = target: Protein kinase C beta type (Homo sapiens) (UniProt P05771); conditions: at 0.1 µM
[7] = target: Protein kinase C beta type (Homo sapiens) (UniProt P05771); conditions: at 1 µM
[8] = target: T2, Serine/threonine-protein kinase D1 (Homo sapiens) (UniProt Q15139); conditions: at 0.1 µM
T2 sequence (whole entry): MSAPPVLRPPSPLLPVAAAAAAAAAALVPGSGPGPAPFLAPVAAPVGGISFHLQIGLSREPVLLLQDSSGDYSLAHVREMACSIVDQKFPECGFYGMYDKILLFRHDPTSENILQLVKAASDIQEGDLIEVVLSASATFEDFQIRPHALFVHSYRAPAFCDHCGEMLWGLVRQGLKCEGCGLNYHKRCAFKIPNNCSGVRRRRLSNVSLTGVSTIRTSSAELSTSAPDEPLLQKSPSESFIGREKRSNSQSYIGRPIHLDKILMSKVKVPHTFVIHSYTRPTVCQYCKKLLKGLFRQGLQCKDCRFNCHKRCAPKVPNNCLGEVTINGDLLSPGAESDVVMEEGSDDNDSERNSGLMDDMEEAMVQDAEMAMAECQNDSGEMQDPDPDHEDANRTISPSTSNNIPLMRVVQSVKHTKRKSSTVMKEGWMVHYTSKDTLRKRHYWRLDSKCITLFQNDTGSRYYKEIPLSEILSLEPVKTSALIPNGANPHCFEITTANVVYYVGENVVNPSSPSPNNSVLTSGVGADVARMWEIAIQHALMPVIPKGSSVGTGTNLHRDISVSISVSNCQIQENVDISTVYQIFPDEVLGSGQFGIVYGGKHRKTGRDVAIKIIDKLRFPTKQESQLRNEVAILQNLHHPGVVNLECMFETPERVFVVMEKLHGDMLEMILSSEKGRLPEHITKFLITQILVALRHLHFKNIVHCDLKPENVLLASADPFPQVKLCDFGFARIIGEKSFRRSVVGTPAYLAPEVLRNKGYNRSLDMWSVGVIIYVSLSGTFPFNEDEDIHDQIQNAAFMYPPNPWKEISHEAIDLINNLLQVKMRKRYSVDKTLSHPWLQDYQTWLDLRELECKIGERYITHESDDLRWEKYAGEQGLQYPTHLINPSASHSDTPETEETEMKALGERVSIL

[9] = target: T2, Serine/threonine-protein kinase D1 (Homo sapiens); conditions: at 1 µM
[10] = target: T3, Serine/threonine-protein kinase D2 (Homo sapiens) (UniProt Q9BZL6); conditions: at 0.1 µM
T3 sequence (whole entry): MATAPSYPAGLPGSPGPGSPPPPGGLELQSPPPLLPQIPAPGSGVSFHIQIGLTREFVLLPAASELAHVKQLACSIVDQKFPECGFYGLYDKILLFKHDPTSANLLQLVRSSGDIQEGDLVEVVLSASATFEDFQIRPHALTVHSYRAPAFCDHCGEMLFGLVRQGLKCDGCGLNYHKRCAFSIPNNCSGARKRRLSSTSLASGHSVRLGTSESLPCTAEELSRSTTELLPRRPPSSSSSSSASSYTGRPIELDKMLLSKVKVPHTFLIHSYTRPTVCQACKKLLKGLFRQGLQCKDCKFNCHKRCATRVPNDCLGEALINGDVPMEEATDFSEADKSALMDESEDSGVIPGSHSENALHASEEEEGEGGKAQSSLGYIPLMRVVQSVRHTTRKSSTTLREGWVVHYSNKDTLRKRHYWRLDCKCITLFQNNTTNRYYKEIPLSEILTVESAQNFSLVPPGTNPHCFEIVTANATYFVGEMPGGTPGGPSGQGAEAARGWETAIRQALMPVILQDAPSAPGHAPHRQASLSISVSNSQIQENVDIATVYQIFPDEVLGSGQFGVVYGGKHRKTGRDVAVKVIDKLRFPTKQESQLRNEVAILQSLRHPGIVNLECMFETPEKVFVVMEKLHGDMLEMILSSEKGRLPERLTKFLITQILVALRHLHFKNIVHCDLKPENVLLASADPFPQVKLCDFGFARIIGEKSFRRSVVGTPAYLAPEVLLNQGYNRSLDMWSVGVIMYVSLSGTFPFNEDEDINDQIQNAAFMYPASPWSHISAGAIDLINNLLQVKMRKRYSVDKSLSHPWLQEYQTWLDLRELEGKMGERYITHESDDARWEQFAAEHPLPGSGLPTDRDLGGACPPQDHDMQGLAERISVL

[11] = target: T3, Serine/threonine-protein kinase D2 (Homo sapiens); conditions: at 1 µM
[12] = target: T4, Serine/threonine-protein kinase D3 (Homo sapiens) (UniProt O94806); conditions: at 0.1 µM
T4 sequence (whole entry): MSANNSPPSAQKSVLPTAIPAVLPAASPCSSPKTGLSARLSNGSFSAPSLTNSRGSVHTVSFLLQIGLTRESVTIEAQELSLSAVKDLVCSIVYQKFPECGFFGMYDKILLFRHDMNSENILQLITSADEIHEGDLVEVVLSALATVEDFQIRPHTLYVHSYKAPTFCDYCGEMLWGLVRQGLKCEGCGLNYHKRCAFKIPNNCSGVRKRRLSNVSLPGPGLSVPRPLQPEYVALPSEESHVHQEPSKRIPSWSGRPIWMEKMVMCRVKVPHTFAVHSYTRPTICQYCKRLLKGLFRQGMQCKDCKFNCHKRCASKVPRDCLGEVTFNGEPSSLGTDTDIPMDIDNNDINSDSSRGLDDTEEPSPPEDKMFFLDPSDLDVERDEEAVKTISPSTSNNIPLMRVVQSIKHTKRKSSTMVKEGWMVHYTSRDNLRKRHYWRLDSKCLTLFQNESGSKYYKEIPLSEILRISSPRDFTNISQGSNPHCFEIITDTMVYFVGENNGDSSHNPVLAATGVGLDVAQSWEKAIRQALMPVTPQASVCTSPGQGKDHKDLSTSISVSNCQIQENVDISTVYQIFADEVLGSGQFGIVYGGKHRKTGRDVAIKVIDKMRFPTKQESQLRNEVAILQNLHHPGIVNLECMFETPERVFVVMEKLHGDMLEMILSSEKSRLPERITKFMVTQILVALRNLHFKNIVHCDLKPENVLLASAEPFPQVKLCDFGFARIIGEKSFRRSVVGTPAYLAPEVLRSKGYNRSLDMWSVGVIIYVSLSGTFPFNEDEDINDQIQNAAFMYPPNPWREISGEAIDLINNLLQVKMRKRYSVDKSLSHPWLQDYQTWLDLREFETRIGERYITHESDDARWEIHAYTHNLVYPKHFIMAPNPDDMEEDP

[13] = target: T4, Serine/threonine-protein kinase D3 (Homo sapiens); conditions: at 1 µM
[14] = target: T5, cGMP-dependent protein kinase 1 (Homo sapiens) (UniProt Q13976); conditions: at 0.1 µM
T5 sequence (whole entry): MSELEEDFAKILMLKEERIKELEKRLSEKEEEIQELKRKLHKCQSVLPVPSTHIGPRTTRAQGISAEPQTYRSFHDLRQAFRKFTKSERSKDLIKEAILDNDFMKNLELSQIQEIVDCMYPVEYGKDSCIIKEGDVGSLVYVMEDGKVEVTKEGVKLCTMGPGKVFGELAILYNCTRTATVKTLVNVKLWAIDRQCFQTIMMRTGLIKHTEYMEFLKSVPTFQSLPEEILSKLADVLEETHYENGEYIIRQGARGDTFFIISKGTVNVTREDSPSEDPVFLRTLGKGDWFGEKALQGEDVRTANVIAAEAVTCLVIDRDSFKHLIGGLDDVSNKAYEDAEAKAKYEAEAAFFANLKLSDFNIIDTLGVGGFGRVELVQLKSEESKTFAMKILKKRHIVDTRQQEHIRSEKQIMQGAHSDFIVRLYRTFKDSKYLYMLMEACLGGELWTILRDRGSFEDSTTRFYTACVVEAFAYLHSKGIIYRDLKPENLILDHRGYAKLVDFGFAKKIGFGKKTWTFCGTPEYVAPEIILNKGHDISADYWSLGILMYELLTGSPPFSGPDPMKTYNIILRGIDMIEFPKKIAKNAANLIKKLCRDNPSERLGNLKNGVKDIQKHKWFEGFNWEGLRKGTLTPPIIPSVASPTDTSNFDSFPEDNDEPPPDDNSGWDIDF

[15] = target: T5, cGMP-dependent protein kinase 1 (Homo sapiens); conditions: at 1 µM
[16] = target: T6, cGMP-dependent protein kinase 2 (Homo sapiens) (UniProt Q13237); conditions: at 0.1 µM
T6 sequence (whole entry): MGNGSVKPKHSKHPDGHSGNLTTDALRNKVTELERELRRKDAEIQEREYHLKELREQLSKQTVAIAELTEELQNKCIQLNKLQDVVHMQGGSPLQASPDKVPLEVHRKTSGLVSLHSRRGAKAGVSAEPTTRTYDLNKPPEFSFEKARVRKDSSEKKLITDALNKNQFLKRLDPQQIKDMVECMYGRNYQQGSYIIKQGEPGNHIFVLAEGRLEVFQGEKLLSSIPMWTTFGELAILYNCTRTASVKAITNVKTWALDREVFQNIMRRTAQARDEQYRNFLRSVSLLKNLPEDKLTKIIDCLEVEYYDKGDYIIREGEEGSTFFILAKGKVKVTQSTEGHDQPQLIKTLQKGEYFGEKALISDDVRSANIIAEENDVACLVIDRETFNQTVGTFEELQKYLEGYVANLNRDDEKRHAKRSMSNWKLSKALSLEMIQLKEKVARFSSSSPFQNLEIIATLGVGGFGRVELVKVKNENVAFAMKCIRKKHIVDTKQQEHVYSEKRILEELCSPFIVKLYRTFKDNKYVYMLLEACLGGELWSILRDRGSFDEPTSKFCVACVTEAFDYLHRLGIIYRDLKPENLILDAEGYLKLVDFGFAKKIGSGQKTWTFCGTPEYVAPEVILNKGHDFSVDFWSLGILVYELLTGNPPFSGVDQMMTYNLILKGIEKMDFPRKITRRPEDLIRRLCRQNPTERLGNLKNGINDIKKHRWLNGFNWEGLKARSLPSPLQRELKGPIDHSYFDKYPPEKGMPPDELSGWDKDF

[17] = target: T6, cGMP-dependent protein kinase 2 (Homo sapiens); conditions: at 1 µM
[18] = target: T7, cAMP-dependent protein kinase catalytic subunit PRKX (Homo sapiens) (UniProt P51817); conditions: at 0.1 µM
T7 sequence (whole entry): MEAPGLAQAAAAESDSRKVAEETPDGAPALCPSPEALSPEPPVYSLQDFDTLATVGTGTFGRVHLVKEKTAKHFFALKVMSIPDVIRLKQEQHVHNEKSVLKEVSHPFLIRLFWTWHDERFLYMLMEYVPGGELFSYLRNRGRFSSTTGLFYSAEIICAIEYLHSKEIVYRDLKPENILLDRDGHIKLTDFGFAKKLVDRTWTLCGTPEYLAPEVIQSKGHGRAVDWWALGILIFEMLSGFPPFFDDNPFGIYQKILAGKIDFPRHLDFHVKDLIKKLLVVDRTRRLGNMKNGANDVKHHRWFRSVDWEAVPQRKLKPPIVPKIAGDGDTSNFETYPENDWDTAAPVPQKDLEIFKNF

[19] = target: T7, cAMP-dependent protein kinase catalytic subunit PRKX (Homo sapiens); conditions: at 1 µM
[20] = target: Rho-associated protein kinase 1 (Homo sapiens) (UniProt Q13464); conditions: at 0.1 µM;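 further: values are mean percent inhibition of ROCK1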
Rho-associated protein kinase 1 (Homo sapiens), sequence (Q13464 2-1354 limits assumed): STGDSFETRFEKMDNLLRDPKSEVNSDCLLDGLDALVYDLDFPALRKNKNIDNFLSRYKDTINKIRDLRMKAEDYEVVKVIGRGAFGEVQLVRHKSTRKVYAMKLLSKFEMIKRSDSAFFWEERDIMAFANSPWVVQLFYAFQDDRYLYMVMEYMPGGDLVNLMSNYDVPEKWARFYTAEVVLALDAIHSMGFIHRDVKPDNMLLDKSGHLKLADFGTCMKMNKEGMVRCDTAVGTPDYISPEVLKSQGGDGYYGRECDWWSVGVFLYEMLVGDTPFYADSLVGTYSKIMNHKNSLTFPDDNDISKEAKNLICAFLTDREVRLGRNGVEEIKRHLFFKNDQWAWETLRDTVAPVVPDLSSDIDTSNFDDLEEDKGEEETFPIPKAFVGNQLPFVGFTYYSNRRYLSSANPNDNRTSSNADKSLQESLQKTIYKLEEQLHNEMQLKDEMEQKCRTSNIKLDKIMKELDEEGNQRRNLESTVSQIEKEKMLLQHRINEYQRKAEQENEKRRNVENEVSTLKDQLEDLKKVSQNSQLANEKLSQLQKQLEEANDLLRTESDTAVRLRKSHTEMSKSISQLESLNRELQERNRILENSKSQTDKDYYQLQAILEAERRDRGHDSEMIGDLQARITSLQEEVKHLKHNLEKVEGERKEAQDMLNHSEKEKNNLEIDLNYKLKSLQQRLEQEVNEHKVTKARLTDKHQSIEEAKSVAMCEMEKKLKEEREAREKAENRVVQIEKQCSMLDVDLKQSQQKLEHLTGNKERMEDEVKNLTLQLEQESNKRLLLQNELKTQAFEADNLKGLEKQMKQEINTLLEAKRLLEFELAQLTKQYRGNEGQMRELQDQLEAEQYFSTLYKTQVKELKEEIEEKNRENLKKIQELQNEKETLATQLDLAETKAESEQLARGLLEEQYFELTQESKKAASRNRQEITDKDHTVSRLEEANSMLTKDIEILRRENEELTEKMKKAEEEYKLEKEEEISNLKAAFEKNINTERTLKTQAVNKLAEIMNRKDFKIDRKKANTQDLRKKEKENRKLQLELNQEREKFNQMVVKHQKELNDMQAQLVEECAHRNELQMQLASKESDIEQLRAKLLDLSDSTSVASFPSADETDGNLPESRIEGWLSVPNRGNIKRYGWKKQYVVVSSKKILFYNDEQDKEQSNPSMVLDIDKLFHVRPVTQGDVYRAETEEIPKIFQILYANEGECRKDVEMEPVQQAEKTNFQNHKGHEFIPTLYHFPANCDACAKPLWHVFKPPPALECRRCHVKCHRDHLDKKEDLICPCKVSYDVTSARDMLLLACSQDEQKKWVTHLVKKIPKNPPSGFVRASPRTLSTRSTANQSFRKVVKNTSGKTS

Protein kinase C beta type (Homo sapiens), sequence (P05771 2-671 limits assumed): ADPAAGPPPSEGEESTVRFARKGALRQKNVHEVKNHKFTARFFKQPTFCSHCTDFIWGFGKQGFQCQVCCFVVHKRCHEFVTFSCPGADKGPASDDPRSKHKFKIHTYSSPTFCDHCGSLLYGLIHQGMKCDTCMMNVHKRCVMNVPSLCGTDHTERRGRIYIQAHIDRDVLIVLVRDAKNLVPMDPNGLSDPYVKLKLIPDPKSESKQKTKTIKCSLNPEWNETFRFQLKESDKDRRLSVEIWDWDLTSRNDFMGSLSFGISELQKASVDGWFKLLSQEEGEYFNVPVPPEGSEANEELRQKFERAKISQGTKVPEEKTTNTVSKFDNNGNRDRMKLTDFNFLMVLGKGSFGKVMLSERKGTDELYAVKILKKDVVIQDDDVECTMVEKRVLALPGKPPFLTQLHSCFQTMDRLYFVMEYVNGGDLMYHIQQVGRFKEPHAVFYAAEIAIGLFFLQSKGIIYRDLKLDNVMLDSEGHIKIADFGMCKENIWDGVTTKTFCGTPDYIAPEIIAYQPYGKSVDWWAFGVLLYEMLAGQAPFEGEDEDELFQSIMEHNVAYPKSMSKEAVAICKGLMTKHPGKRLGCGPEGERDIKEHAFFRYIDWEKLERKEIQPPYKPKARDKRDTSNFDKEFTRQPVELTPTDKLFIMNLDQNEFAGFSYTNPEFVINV
Protein kinase C theta type (Homo sapiens), sequence (Q04759 whole entry, looked up): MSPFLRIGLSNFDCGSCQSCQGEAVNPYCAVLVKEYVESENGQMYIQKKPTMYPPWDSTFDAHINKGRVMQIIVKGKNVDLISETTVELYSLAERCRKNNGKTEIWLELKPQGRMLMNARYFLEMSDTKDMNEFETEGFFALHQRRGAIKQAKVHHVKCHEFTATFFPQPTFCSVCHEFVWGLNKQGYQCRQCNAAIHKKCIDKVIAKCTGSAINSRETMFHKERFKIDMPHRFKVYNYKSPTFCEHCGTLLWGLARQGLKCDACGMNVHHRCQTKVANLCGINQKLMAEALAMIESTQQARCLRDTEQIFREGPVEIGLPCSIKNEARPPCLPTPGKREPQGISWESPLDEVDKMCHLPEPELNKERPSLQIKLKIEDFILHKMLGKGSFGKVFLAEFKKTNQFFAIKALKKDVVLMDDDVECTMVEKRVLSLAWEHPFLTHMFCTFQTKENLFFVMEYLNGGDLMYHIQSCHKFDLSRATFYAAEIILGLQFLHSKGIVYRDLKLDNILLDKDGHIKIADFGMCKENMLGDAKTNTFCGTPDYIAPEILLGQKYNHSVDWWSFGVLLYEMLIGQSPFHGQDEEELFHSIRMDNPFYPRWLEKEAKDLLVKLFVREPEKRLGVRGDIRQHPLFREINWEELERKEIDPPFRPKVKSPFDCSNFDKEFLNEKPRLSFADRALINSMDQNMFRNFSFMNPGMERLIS

## O=C(O[C@H]1CN[C@H](C#Cc2cc3ncnc(Nc4ccc5c(cnn5Cc5ccccc5)c4)c3s2)C1)N1CCOCC1
[1]
  inhibition: 1.11%
[2]
  inhibition: -1.84%
[3]
  inhibition: -0.97%
[4]
  inhibition: -0.32%
[5]
  inhibition: -1.1%
[6]
  inhibition: -0.16%
[7]
  inhibition: -0.06%
[8]
  inhibition: 2.57%
[9]
  inhibition: 1.38%
[10]
  inhibition: 1.01%
[11]
  inhibition: 1.12%
[12]
  inhibition: 0.01%
[13]
  inhibition: 1.45%
[14]
  inhibition: -0.48%
[15]
  inhibition: -0.54%
[16]
  inhibition: -0.72%
[17]
  inhibition: 0.09%
[18]
  inhibition: -0.58%
[19]
  inhibition: -0.71%
[20]
  inhibition: -2.14%

## Cc1cc(O)cc(C)c1/C=C/c1cncc(C(N)=O)c1
[1]
  inhibition: 2.79%
[2]
  inhibition: 0.54%
[3]
  inhibition: 1.6%
[4]
  inhibition: 1.21%
[5]
  inhibition: 0.54%
[6]
  inhibition: 1.28%
[7]
  inhibition: 1.05%
[8]
  inhibition: 2.25%
[9]
  inhibition: 3.69%
[10]
  inhibition: 2.04%
[11]
  inhibition: 2.16%
[12]
  inhibition: 3.14%
[13]
  inhibition: 2.74%
[14]
  inhibition: 2.79%
[15]
  inhibition: 5.83%
[16]
  inhibition: 0.33%
[17]
  inhibition: 3.49%
[18]
  inhibition: 1.71%
[19]
  inhibition: 3.29%
[20]
  inhibition: 2.2%

## c1cnn2ncc(-c3ccnc(NCCCN4CCOCC4)n3)c2c1
[1]
  inhibition: 4.8%
[2]
  inhibition: 0.92%
[3]
  inhibition: 4.4%
[4]
  inhibition: 2.07%
[5]
  inhibition: 2.41%
[6]
  inhibition: 1.96%
[7]
  inhibition: 3.47%
[8]
  inhibition: 2.81%
[9]
  inhibition: 5.95%
[10]
  inhibition: 3.62%
[11]
  inhibition: 5.4%
[12]
  inhibition: 3.94%
[13]
  inhibition: 5%
[14]
  inhibition: 3.07%
[15]
  inhibition: 8.93%
[16]
  inhibition: 3.44%
[17]
  inhibition: 4.91%
[18]
  inhibition: 1.06%
[19]
  inhibition: 3.97%
[20]
  inhibition: 2.01%
